20 molecules from PubChem BioAssay (NCI) can be followed below.

Test [1] can be described thus: NCI Yeast Anticancer Drug Screen. Data for the rad50 strain (AID 155).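 Note: 0% = growth of vehicle-only cultures of the same strain.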 The note with it: S. cerevisiae rad50 strain growth inhibition; at 50.0 µM; active compounds read high. Summed up:
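Yeast carrying a defined DNA repair defect were exposed to test compounds, and growth was compared with vehicle-treated controls to give percent inhibition.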

Test [2] is described as follows: NCI Yeast Anticancer Drug Screen. Data for the mec2-1 strain (AID 157). As to conditions: S. cerevisiae mec2-1 strain, at 50.0 µM, active compounds read high. An outline of the steps: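 Readout is yeast growth inhibition, normalised to vehicle-treated controls, in the mec2-1 strain exposed to compound.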
A short description of test [3]: NCI Yeast Anticancer Drug Screen. Data for the sgs1 mgt1 strain (AID 161).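 Note: 0% = growth of cultures given vehicle only.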 The note with it: S. cerevisiae sgs1 mgt1 strain, at 50.0 µM, active compounds read high. An outline of the steps:
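Growth of a repair-deficient yeast mutant was monitored after compound treatment and expressed as inhibition relative to vehicle-treated cultures.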

Test [4] is described as follows: NCI Yeast Anticancer Drug Screen. Data for the cln2 rad14 strain (AID 165).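 Note: 0% = growth equal to vehicle treated cultures.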 The note with it: S. cerevisiae cln2 rad14 strain, at 50.0 µM, active compounds read high. Summed up: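 Relative to vehicle controls, growth inhibition of compound-treated cln2 rad14 yeast was recorded.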
Test [5] in a line: NCI Yeast Anticancer Drug Screen. Data for the bub3 strain (AID 167). As to conditions: S. cerevisiae bub3 mutant strain, at 50.0 µM, active compounds read high. Summed up: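 Compounds were applied to a genetically altered yeast strain carrying a cell-cycle control defect. Growth inhibition was scored against vehicle-treated controls.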
A short description of test [6]: NCI Yeast Anticancer Drug Screen. Data for the mlh1 rad18 strain (AID 175). As to conditions: S. cerevisiae mlh1 rad18 strain growth inhibition; at 50.0 µM; active compounds read high. An outline of the steps: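 Test agents were incubated with a yeast strain of defined genotype (DNA damage repair defect). Inhibition of growth was derived by comparison with vehicle-exposed cultures.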

This is part of a sample that, as a whole, favours compounds with a hit. Of some 79,000 tested, about 15% had one in any assay. Values without a mark were called inactive. Active and inactive are the calls of the source. Cut-off read from the data, not from the text of the source: active = growth inhibition above about 70%; inactive = the rest.

Turning to `Cc1onc(-c2ccc(-c3noc(C)c3C(=O)O)cc2)c1C(=O)O`, the growth inhibition is -1.9% in test [1]; -7.75% in test [2]; -3.25% in test [3]; -5.4% in test [4]; -10.4% in test [5]; 11.4% in test [6].
For `O=[N+]([O-])c1ccc(NC(=S)Nc2ccc([N+](=O)[O-])cc2)cc1`, the growth inhibition in test [1] is 5.05%; in test [2], -17.6%; in test [3] it was -1.1%; in test [4], -25.8%; in test [5], 5.7%; in test [6], 2.75%.
As for `CN(C)C(=S)SCCC(=O)O`, the growth inhibition in test [1] was 3.05%; in test [2] it was -4.3%; in test [3], 6.05%; in test [4], 8.5%; in test [5] it was -2.65%; in test [6], -8.2%.
As for `CCCCCCCCCC[N+](C)(C)CC(O)CO` (stereo not given), the growth inhibition in test [1] was -51.8%; in test [2], 7.9%; in test [3], 2.2%; in test [4] it was 9.45%; in test [5] it was -2.85%; in test [6] it was -11.3%.
With `COC(=O)[C@@H](N1C(=O)c2ccccc2C1=O)C1(C)CC(Cl)=NO1` (stereo not given in full), the growth inhibition was -14.4% in test [1]; 2.75% in test [2]; -14.7% in test [3]; -11.8% in test [4]; 4.45% in test [5]; 12.1% in test [6].
In the case of `COc1c(OC(C)=O)cc(Cl)c(C=O)c1[N+](=O)[O-]`, the growth inhibition in test [1] is 5.25%; in test [2], 2.4%; in test [3], 19.3%; in test [4], 5.8%; in test [5] it was 1.55%; in test [6], -9.3%.
Turning to `O=C(NCCCl)Oc1cccn(C(=O)NCCCl)c1=O`, the growth inhibition in test [1] was 7.15%; in test [2], 9.7%; in test [3], -2.55%; in test [4], 9.1%; in test [5] it was 0.65%; in test [6], -0.8%.
As for `Cc1coc2c1C1OC(=O)C3(C/C=C\C(C)C2)OC13` (stereo not given), the growth inhibition in test [1] is 0.15%; in test [2] it was -32.6%; in test [3], -2.55%; in test [4], -6.3%; in test [5], -13.9%; in test [6], -5.95%.
Turning to `CN(Cc1ccccc1)C(=O)NC1CCCCC1`, the growth inhibition is 2.3% in test [1]; 0.05% in test [2]; 4.8% in test [3]; -22.8% in test [4]; 3.4% in test [5]; 2.55% in test [6].
For the molecule `CN(C)c1ncnc2c1cnn2C1OC(CO)C(O)C1O` (stereo not given), the growth inhibition in test [1] was 5.85%; in test [2], 14.2%; in test [3], 17.3%; in test [4], 15.2%; in test [5], 19.6%; in test [6], 30.7%.
As to `S=C1N=C(Cl)/C(=C\c2ccco2)N1`, the growth inhibition is -4.55% in test [1]; -18% in test [2]; 12.1% in test [3]; 4.2% in test [4]; 15.9% in test [5]; -20.6% in test [6].
Regarding `c1ccc(N=C2SC(=NNc3ccccc3)SC2=Nc2ccccc2)cc1`, the growth inhibition is -21.8% in test [1]; 6.25% in test [2]; -21.9% in test [3]; -29.5% in test [4]; -8.25% in test [5]; -4.1% in test [6].
With `Cc1ccc(S(=O)(=O)NC2C(=O)c3ccccc3C(=O)C2n2ccnc2)cc1` (stereo not given), the growth inhibition in test [1] was 4.85%; in test [2] it was -1.8%; in test [3], 0.75%; in test [4], 2.75%; in test [5], 7.8%; in test [6], -21.5%.
For `Cc1cccc(NC(=O)/C=C/c2ccc(N(CCC#N)CCC#N)cc2C)c1`, the growth inhibition is 9.15% in test [1]; 7.25% in test [2]; -6% in test [3]; 6.6% in test [4]; 40.4% in test [5]; 19.9% in test [6].
Regarding `NC1=NC(c2ccccc2)C2=C(N1)C(=O)N(c1ccc(Br)cc1)C2` (stereo not given), the growth inhibition in test [1] is 43.3%; in test [2], -7.75%; in test [3], -2.45%; in test [4] it was -12.3%; in test [5] it was 7.7%; in test [6] it was -2.65%.
For `O=C/C=C/c1ccc2c(c1)OC(CO)C(c1ccc(O)c(O)c1)O2` (stereo not given), the growth inhibition in test [1] is 9.15%; in test [2] it was 2.2%; in test [3] it was 6.7%; in test [4] it was 8.15%; in test [5], 9.7%; in test [6], 3.2%.
As for `CC(=O)c1ccc(CCCCc2ccc([N+](=O)[O-])cc2)cc1`, the growth inhibition in test [1] is -4.2%; in test [2] it was -17.8%; in test [3], 16.5%; in test [4], -59.5%; in test [5], 18.2%; in test [6], -32%.
As for `O=C1CN(c2ccccc2)Cc2nc(Cl)ccc2N1`, the growth inhibition in test [1] was 39.9%; in test [2], 7.45%; in test [3], 24.4%; in test [4], 17.4%; in test [5] it was 3.55%; in test [6], 72.5% (active).
`CN(C)NC(=O)CC#N`: the growth inhibition in test [1] was -18.4%; in test [2], -1.55%; in test [3] it was -4.45%; in test [4], -4.3%; in test [5], -6%; in test [6], 2.75%.
`COc1ccccc1N=Nc1c(-c2ccccc2)nn(C(=O)CC(=O)Nc2cccc(C)c2)c1-c1ccccc1`: the growth inhibition in test [1] is 29.1%; in test [2], 17.5%; in test [3], 4.9%; in test [4] it was 5.65%; in test [5] it was 52.5%; in test [6], 27.3%.
